This passage reports Potency and viability results from PubChem BioAssay (NCATS).

Inconclusive results are not listed. Unmarked numbers belong to inactive results. Calls of active or inactive are those of the source. Calls come from the whole dose curve; as a rule, active = well fitted curve in the direction sought with a large enough effect; inconclusive = small, poorly fitted or top-dose-only effect, or another doubt; inactive = no such curve, though single readings can be large; an effect the other way counts as inactive or inconclusive.

Assay [1] addresses Aldehyde dehydrogenase, mitochondrial (Homo sapiens) (UniProt P05091). The experiment in a line: qHTS for Inhibitors of the Aldehyde Dehydrogenase Family (ALDH2) Primary screen (AID 2061308).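 Note: plate controls were vehicle for no effect and reference inhibitor for full effect; nearly all actives have a fitted effect of over 55% in size.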 On the technique in general: qHTS replaces the single test concentration by a dilution series.
Assay [2] has as its target Retinaldehyde dehydrogenase 3 (Homo sapiens) (UniProt P47895). The assay is described as follows: qHTS for Inhibitors of the Aldehyde Dehydrogenase Family (ALDH1A3) Primary screen (AID 2061315).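 Note: plate controls were DMSO vehicle for no effect and reference inhibitor for full effect.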
Assay [3] can be described thus: BET inhibitor-based combinations targeting novel dependencies in MECOM-rearranged (r) AML: SET-2 cell line (AID 2202231).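 For viability: plate controls were DMSO treated cells for no effect and wells without cells for full effect.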 Note: nearly all actives have a fitted effect of over 35% in size. Note: potency is the fitted concentration of half-maximal effect. Conditions: SET-2 AML cells viability, CellTiter-Glo luminescence, 48 h; viability: active compounds read low, concentration not given here. The essentials: (§1)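 AML cell lines seeded at 500 cells/well, treated with 11-point dose curves for 48 h. Viability by CellTiter-Glo luminescence, normalised to DMSO and empty wells; activity expressed as AUC and per-cell-line Z-transformed AUC.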
In general terms: Cellular ATP, detected with luciferase, serves as a proxy for viable cell number.

Assay [4] is described as follows: BET inhibitor-based combinations targeting novel dependencies in MECOM-rearranged (r) AML: OCI-AML3 cell line (AID 2202232). Note: nearly all actives have a fitted effect of over 35% in size. Note: potency is the fitted concentration of half-maximal effect. Conditions: Potency: OCI-AML3 viability. The essentials:
as §1

Assay [5] is described as follows: BET inhibitor-based combinations targeting novel dependencies in MECOM-rearranged (r) AML: MV-4-11 cell line (AID 2202233). Note: nearly all actives have a fitted effect of over 45% in size. Note: potency is the fitted concentration of half-maximal effect. The essentials:
(§2)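 Cells at 500/well were exposed for 48 hr to MIPE v5.0 drugs as 11-point dose curves. Viability was read by CellTiter-Glo luminescence and normalized to DMSO and empty-well controls. Activity was expressed as AUC and per-cell-line Z-AUC.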

A short description of assay [6]: BET inhibitor-based combinations targeting novel dependencies in MECOM-rearranged (r) AML: HNT-34 cell line (AID 2202234). Note: nearly all actives have a fitted effect of over 35% in size. Note: potency is the fitted concentration of half-maximal effect. The essentials: as §2
Assay [7] in a line: BET inhibitor-based combinations targeting novel dependencies in MECOM-rearranged (r) AML: UCSD-AML1 cell line (AID 2202235). Note: nearly all actives have a fitted effect of over 40% in size. Note: potency is the fitted concentration of half-maximal effect. The essentials: as §2
Assay [8] in a line: BET inhibitor-based combinations targeting novel dependencies in MECOM-rearranged (r) AML: AML-191 cell line (AID 2202236; note: nearly all actives have a fitted effect of over 35% in size; note: potency is the fitted concentration of half-maximal effect). The essentials:
as §1

Assay [9] in a line: BET inhibitor-based combinations targeting novel dependencies in MECOM-rearranged (r) AML: AML-194 cell line (AID 2202237; note: nearly all actives have a fitted effect of over 40% in size; note: potency is the fitted concentration of half-maximal effect). The essentials: as §1
The target in assay [10] is Aldehyde dehydrogenase 1A1 (Homo sapiens) (UniProt P00352). The assay is described as follows: qHTS for Inhibitors of the Aldehyde Dehydrogenase Family (ALDH1A1) Confirmatory screens (AID 2061316). Note: potency is the fitted concentration of half-maximal effect; nearly all actives have a fitted effect of over 65% in size.

As for `Nc1ccc(C(=O)c2cc3c(ccc4ccccc43)[nH]2)cc1`, the Potency entry in assay [1] and in assay [2] was “inactive” in each case. For the same compound, the Potency is 30.3 µM (active) in [3]; 6.79 µM (active) in assay [4]; 3.82 µM (active) in [5]; 2.41 µM (active) in assay [6]; 2.7 µM (active) in assay [7]; 1.52 µM (active) in [8]. Moreover, in assay [9], the Potency is 2.41 µM (active).
`COc1ccc(-c2ccc3ncc4c(c3c2)n(-c2ccc(N3CCNCC3)c(C(F)(F)F)c2)c(=O)n4C)cn1`: the Potency entry in assay [1] and in assay [2] was “inactive” each time. The Potency in assay [3] was 0.332 µM (active); in assay [4] it was 0.235 µM (active); in assay [5], 0.105 µM (active); in assay [6] it was 0.118 µM (active); in [7], 0.0525 µM (active); in [8], 0.132 µM (active). Also, the Potency in assay [9] is 0.118 µM (active).
For `Cc1ccc(N[S+](=O)([O-])c2cc3c(cc2NC2CC2)NC(=O)CC3)cc1C`, the Potency result in assay [1] and in [2] was “inactive” in each case. The Potency in [10] is 28.3 µM (active).
Consider `COCCNCc1ccc(-c2cc3nccc(Oc4ccc(NC(=S)NC(=O)Cc5ccc(F)cc5)cc4F)c3s2)nc1`, for which the Potency result in assay [1] and in [2] was “inactive” each time. Besides, the Potency in [3] was 4.68 µM (active); in assay [4], 2.63 µM (active); in assay [5], 0.132 µM (active); in assay [7], 2.95 µM (active); in [8] it was 2.35 µM (active); in assay [9], 2.63 µM (active).
The term viability denotes a read-out of living cells in per cent, often relative to untreated cells. Consider `Clc1cccc(-c2ccc(-c3nnc(CCCc4ccc5cccnc5n4)o3)cc2)c1`, for which the Potency result in assay [1], in [2], in assay [4], in assay [5], in assay [7] and in assay [8] was “inactive” in each case. The Potency entry in [9] was “inactive”. The viability in assay [3] is 119%.
As for `CNS(=O)(=O)c1ccc2c(c1)/C(=C/c1[nH]c3c(c1CCCN1CCN(C)CC1)CCCC3)C(=O)N2`, the Potency entry in assay [1] and in assay [2] was “inactive” each time. The Potency in assay [3] is 18.6 µM (active); in [4], 18.6 µM (active); in [5] it was 1.18 µM (active); in [6], 20.9 µM (active); in [8], 14.8 µM (active); in assay [9], 13.2 µM (active).
As for `Cc1ccc(C(=O)Nc2ccc(CN3CCN(C)CC3)c(C(F)(F)F)c2)cc1C#Cc1cnc2[nH]ncc2c1`, the Potency entry in [1] and in [2] was “inactive” each time. For the same compound, the Potency is 4.17 µM (active) in assay [3]; 0.934 µM (active) in assay [4]; 0.0023 µM (active) in assay [5]; 0.105 µM (active) in assay [7]; 0.0934 µM (active) in [8]; 0.148 µM (active) in [9].
`COc1ccc(OC)c(-c2nnc3ccc(-c4ccc(OC)c(O[C@@H]5CCOC5)c4)nn23)c1`: the Potency entry in assay [1] and in assay [2] was “inactive” throughout. The Potency in assay [3] is 8.33 µM (active); in [4], 4.17 µM (active); in [5] it was 5.25 µM (active); in assay [8] it was 2.35 µM (active); in [9], 2.35 µM (active).
Consider `Cn1nnnc1Sc1ncnc2scc(-c3cccc(N)c3)c12`, for which the Potency entry in [1] and in assay [2] was “inactive” throughout. For the same compound, the Potency in assay [10] is 22.5 µM (active).
`Cc1c(F)ccc(C(=O)Nc2cc([N+](=O)[O-])ccc2N2CCN(C)CC2)c1Cl`: the Potency result in assay [1], in assay [2], in assay [4], in assay [6], in assay [7] and in assay [8] was “inactive” in each case. Also, in [9], the Potency result was “inactive”. For the same compound, in assay [3], the viability was 110%. Moreover, the Potency in [5] is 3.32 µM (active).
Regarding `CCCCNc1ncc2c(-c3ccc(F)cc3)nn(CC3CCC(N)CC3)c2n1` (centres undefined), the Potency entry in assay [1] and in assay [2] was “inactive” throughout. For the same compound, the Potency was 14.4 µM (active) in [3]; 9.1 µM (active) in assay [4]; 0.129 µM (active) in assay [5]; 4.56 µM (active) in assay [6]; 6.45 µM (active) in assay [7]; 5.74 µM (active) in assay [8]. The Potency in [9] was 5.74 µM (active).
For `CCN1CCN(Cc2ccc(NC(=O)c3ccc(C)c(/C=C/c4cnc5[nH]ccc5c4OC)c3)cc2C(F)(F)F)CC1`, the Potency entry in assay [1] and in assay [2] was “inactive” throughout. Further, the Potency is 5.9 µM (active) in assay [3]; 5.25 µM (active) in assay [4]; 0.186 µM (active) in [5]; 0.209 µM (active) in [6]; 2.95 µM (active) in [7]; 2.95 µM (active) in [8].
In the case of `NC[C@@](O)(c1ccc(Cl)cc1)c1ccc(-c2cn[nH]c2)cc1`, the Potency result in assay [1] and in assay [2] was “inactive” throughout. The Potency in assay [3] is 7.42 µM (active); in assay [4], 5.25 µM (active); in assay [5], 4.68 µM (active); in assay [6], 4.17 µM (active); in [7], 9.34 µM (active); in [8], 7.42 µM (active). The Potency in assay [9] was 6.61 µM (active).
Turning to `CCn1cc(-c2ccnc3[nH]c(-c4cccc(CN(C)C)c4)cc23)c(-c2ccc(NC(=O)N(C)C)cc2)n1`, the Potency result in assay [1] and in assay [2] was “inactive” throughout. Further, the Potency in assay [3] was 16.6 µM (active); in assay [4], 8.33 µM (active); in assay [5], 0.186 µM (active); in assay [6], 3.32 µM (active); in assay [7], 4.17 µM (active); in assay [8] it was 5.25 µM (active). For the same compound, the Potency in [9] was 5.9 µM (active).
As to `Cc1cc(CN2CCN(c3c(Br)cnc4nc(-c5ccc(N6CCN(C)CC6)cc5)[nH]c34)CC2)no1`, the Potency entry in assay [1] and in assay [2] was “inactive” each time. For the same compound, the Potency in assay [3] was 9.34 µM (active); in assay [4] it was 8.33 µM (active); in [5] it was 0.332 µM (active); in assay [6], 1.48 µM (active); in [7], 2.63 µM (active); in assay [8], 5.25 µM (active). Further, the Potency in assay [9] was 4.17 µM (active).
As to `COc1cc2ncnc(Nc3cccc(Cl)c3F)c2cc1OC(=O)N1CCN(C)C[C@H]1C`, the Potency entry in assay [1], in [2], in assay [7], in assay [8] and in assay [9] was “inactive” throughout. Besides, the viability in assay [3] was 103%. The Potency in assay [4] is 13.2 µM (active); in assay [5], 13.2 µM (active); in [6] it was 16.6 µM (active).
With `CCCCCCCCCCCCCCCCOCCCOP(=O)(O)COC(CO)Cn1ccc(N)nc1=O` (centres undefined), the Potency entry in [1], in assay [2], in assay [5], in assay [6], in assay [8] and in assay [9] was “inactive” each time. Besides, the viability in assay [3] is 118%. Further, the Potency is 20.9 µM (active) in assay [4] and 10.5 µM (active) in [7].
